Among the data in the supplement of paper PMC8253809 are growth inhibition values, retold here.

Where “and” joins values, the source holds several entries; their conditions need not be identical. Equal entries are not always repeated.

One test deals with HGGX6 (H3.3 G34R paediatric high-grade glioma line). Put plainly: growth inhibition (% activity, log2 RLU normalised to DMSO / staurosporine); higher = more growth inhibition. As to conditions: 33 µM. An outline of the steps: (§1)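 pHGG cell lines and H9-derived neural stem cells were grown on Geltrex-coated 384-well plates. Approved drugs were added by pin tool at a single final concentration of about 33 μM, in triplicate, for 7 days at 37 °C, 5% CO2. CellTiter-Glo luminescence was log2-transformed and normalised per plate to % activity between solvent and positive control wells. The growth-inhibition value is the median over replicates.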
Take `Cc1ccccc1N1C(=O)c2cc(S(N)(=O)=O)c(Cl)cc2NC1C` (centres undefined): the growth inhibition was -0.825%.
Same read-out and setting: in the case of `Cc1cc(NS(=O)(=O)c2ccc(N)cc2)no1` it was -4.13%; in that of `COC(=O)C1=C(C)NC(C)=C(C(=O)OC2CCCN(Cc3ccccc3)C2)C1c1cccc([N+](=O)[O-])c1` (centres undefined), -0.555%; in that of `CC(C)/N=c1\cc2n(-c3ccc(Cl)cc3)c3ccccc3nc-2cc1Nc1ccc(Cl)cc1`, 7.37%.
The same measure, in the same setting: next, `O=C(OCC(O)CO)c1ccccc1Nc1ccnc2cc(Cl)ccc12` (centres undefined): 1.2%.
Turning to `O=C(O)CSCC(=O)NC1CCSC1=O` (centres undefined), the growth inhibition is -1.19%.
On to `C=C1CC[C@H](O)C/C1=C/C=C1\CCC[C@]2(C)[C@@H]([C@H](C)/C=C/[C@H](C)C(C)C)CC[C@@H]12`, for which the growth inhibition turned out to be 4.35%.
The same measure, in the same setting: in the case of `COC(=O)Nc1nc2cc([S+]([O-])c3ccccc3)ccc2[nH]1` (centres undefined) it was 4.72%; in that of `CN(C)[C@@H](CCOc1cccc2ccccc12)c1ccccc1`, 0.0424%; in that of `O=c1c(-c2ccc(O)cc2)coc2cc(O)cc(O)c12`, 2.54%.
Same read-out and setting: next, `O=C1CCc2cc(OCCCCc3nnnn3C3CCCCC3)ccc2N1`: 2.3%; `C[C@@](Cc1ccc(O)c(O)c1)(NN)C(=O)O`: 0.427%.
On the same count and under the same terms, next, `CCc1ccc(CCOc2ccc(CC3SC(=O)NC3=O)cc2)nc1` (centres undefined): 0.514% and 3.43%; `CC(C[N+](C)(C)C)OC(N)=O` (centres undefined): -2.06%; `CN(C)CCOc1ccc(/C(=C(/CCCl)c2ccccc2)c2ccccc2)cc1`: 5.5%.
As to `CCNC(=O)CCC/C=C\C[C@@H]1[C@@H](/C=C/[C@@H](O)CCc2ccccc2)[C@H](O)C[C@@H]1O`, the growth inhibition came to 1.1%.
On the same count and under the same terms, next, `CO[C@H]1O[C@@H]2O[C@@]3(C)CC[C@H]4[C@H](C)CC[C@@H]([C@H]1C)[C@@]24OO3`: 5.37%; `N=C(N)NS(=O)(=O)c1ccc(N)cc1`: 1.87%; `CNC[C@H](O)c1cccc(O)c1`: 0.958%.
`CC(C)(C)NCC(O)c1ccc(O)c(CO)c1` (centres undefined): the growth inhibition stood at 1.2%.
`C=C1[C@H](CO)[C@@H](O)C[C@@H]1n1cnc2c(=O)[nH]c(N)nc21`: the growth inhibition came out at 2.68%.
With `CC(C)(C(=O)O)c1ccc(C(O)CCCN2CCC(C(O)(c3ccccc3)c3ccccc3)CC2)cc1` (centres undefined), the growth inhibition is -0.102%.
Same read-out and setting: next, `NCCS`: -3.18%; `CCCc1nn(C)c2c(=O)[nH]c(-c3cc(S(=O)(=O)N4CCN(C)CC4)ccc3OCC)nc12`: -0.171%; `COC1C(O)CC(=O)OC(C)CC=CC=CC(OC2CCC(N(C)C)C(C)O2)C(C)CC(CC=O)C1OC1OC(C)C(OC2CC(C)(O)C(O)C(C)O2)C(N(C)C)C1O` (centres undefined): 1.89%.

The test system of another test is HNSC. Described as above. The note with it: 33 µM. An outline of the steps:
as §1
For the compound `Cc1ccc(NC(=O)c2ccc(CN3CCN(C)CC3)cc2)cc1Nc1nc(-c2cccnc2)cs1`, the growth inhibition was 9.74%.
The same measure, in the same setting: in the case of `CO[C@H]1C(=O)[C@]2(C)[C@@H](OC)C[C@H]3OC[C@@]3(OC(C)=O)[C@H]2[C@H](OC(=O)c2ccccc2)[C@]2(O)C[C@H](OC(=O)[C@H](O)[C@@H](NC(=O)OC(C)(C)C)c3ccccc3)C(C)=C1C2(C)C` it was 70.7%; in that of `C#C[C@]1(O)CC[C@H]2[C@@H]3CCc4cc(O)ccc4[C@H]3CC[C@@]21C`, 0.451%; in that of `CN(C)c1ccc(C(=C2C=CC(=[N+](C)C)C=C2)c2ccc(N(C)C)cc2)cc1`, 72.2%.
Same read-out and setting: in the case of `CN1CCN(c2c(F)cc3c(=O)c(C(=O)O)cn(CCF)c3c2F)CC1` it was 5.69%.
The same measure, in the same setting: next, `CC(C)(C#N)c1cc(Cn2cncn2)cc(C(C)(C)C#N)c1`: 2.39%; `CNC(=O)c1ccccc1Sc1ccc2c(/C=C/c3ccccn3)n[nH]c2c1`: 60.4%.
On to `Cc1ccccc1C(=O)Nc1ccc(C(=O)N2CCCC(O)c3cc(Cl)ccc32)c(C)c1` (centres undefined), for which the growth inhibition was 3.21%.
On the same count and under the same terms, in the case of `O=C(O)c1cc(=O)c2ccccc2o1` it was -0.975%; in that of `CC[C@H](C)C(=O)O[C@H]1C[C@H](O)C=C2C=C[C@H](C)[C@H](CC[C@@H](O)C[C@@H](O)CC(=O)O)[C@H]21`, 17.3%.
The same measure, in the same setting: next, `Cc1ccccc1C(OCCN(C)C)c1ccccc1` (centres undefined): -1.91%; `CC(C)(Oc1ccc(Cl)cc1)C(=O)O`: 5.23%; `C#C[C@]1(OC(C)=O)CC[C@H]2[C@@H]3CCC4=C[C@@H](OC(C)=O)CC[C@@H]4[C@H]3CC[C@@]21C`: 1.57%.
Consider `CN1[C@@H]2CC[C@H]1CC(OC(=O)c1c[nH]c3ccccc13)C2` (some centres undefined), for which the growth inhibition worked out at 58.8%.
As for `Cc1ccccc1N1C(=O)c2cc(S(N)(=O)=O)c(Cl)cc2NC1C` (centres undefined), the growth inhibition is -3.02%.
Consider `Cc1cc(NS(=O)(=O)c2ccc(N)cc2)no1`, for which the growth inhibition came to 1.76%.
Still for that read-out and setting: in the case of `COC(=O)C1=C(C)NC(C)=C(C(=O)OC2CCCN(Cc3ccccc3)C2)C1c1cccc([N+](=O)[O-])c1` (centres undefined) it was 33.4%.
On to `CC(C)/N=c1\cc2n(-c3ccc(Cl)cc3)c3ccccc3nc-2cc1Nc1ccc(Cl)cc1`, for which the growth inhibition turned out to be 66.1%.
Same read-out and setting: next, `O=C(OCC(O)CO)c1ccccc1Nc1ccnc2cc(Cl)ccc12` (centres undefined): 0.63%; `O=C(O)CSCC(=O)NC1CCSC1=O` (centres undefined): -1.48%; `C=C1CC[C@H](O)C/C1=C/C=C1\CCC[C@]2(C)[C@@H]([C@H](C)/C=C/[C@H](C)C(C)C)CC[C@@H]12`: 9.22%.
On to `COC(=O)Nc1nc2cc([S+]([O-])c3ccccc3)ccc2[nH]1` (centres undefined), for which the growth inhibition worked out at 19.2%.
Same read-out and setting: in the case of `CN(C)[C@@H](CCOc1cccc2ccccc12)c1ccccc1` it was 67.5%.
On the same count and under the same terms, next, `O=c1c(-c2ccc(O)cc2)coc2cc(O)cc(O)c12`: 3.99%; `O=C1CCc2cc(OCCCCc3nnnn3C3CCCCC3)ccc2N1`: 4.38%; `C[C@@](Cc1ccc(O)c(O)c1)(NN)C(=O)O`: -1.19%.
Still for that read-out and setting: next, `CCc1ccc(CCOc2ccc(CC3SC(=O)NC3=O)cc2)nc1` (centres undefined): -3.49% and 4.18%; `CC(C[N+](C)(C)C)OC(N)=O` (centres undefined): -4.04%.
In the case of `CN(C)CCOc1ccc(/C(=C(/CCCl)c2ccccc2)c2ccccc2)cc1`, the growth inhibition worked out at 2.79%.
For the compound `CCNC(=O)CCC/C=C\C[C@@H]1[C@@H](/C=C/[C@@H](O)CCc2ccccc2)[C@H](O)C[C@@H]1O`, the growth inhibition came out at 1.72%.
The same measure, in the same setting: in the case of `CO[C@H]1O[C@@H]2O[C@@]3(C)CC[C@H]4[C@H](C)CC[C@@H]([C@H]1C)[C@@]24OO3` it was 3.37%; in that of `N=C(N)NS(=O)(=O)c1ccc(N)cc1`, 0.257%; in that of `CNC[C@H](O)c1cccc(O)c1`, 3.62%.
Take `CC(C)(C)NCC(O)c1ccc(O)c(CO)c1` (centres undefined): the growth inhibition is -1.34%.
Regarding `C=C1[C@H](CO)[C@@H](O)C[C@@H]1n1cnc2c(=O)[nH]c(N)nc21`, the growth inhibition was 0.984%.
Still for that read-out and setting: in the case of `CC(C)(C(=O)O)c1ccc(C(O)CCCN2CCC(C(O)(c3ccccc3)c3ccccc3)CC2)cc1` (centres undefined) it was 3.07%; in that of `NCCS`, 0.969%.
With `CCCc1nn(C)c2c(=O)[nH]c(-c3cc(S(=O)(=O)N4CCN(C)CC4)ccc3OCC)nc12`, the growth inhibition stood at 0.834%.
On the same count and under the same terms, next, `COC1C(O)CC(=O)OC(C)CC=CC=CC(OC2CCC(N(C)C)C(C)O2)C(C)CC(CC=O)C1OC1OC(C)C(OC2CC(C)(O)C(O)C(C)O2)C(N(C)C)C1O` (centres undefined): -0.2%.
